Screens as filed in PubChem.
IL1B secr inh: inhibitors of inflammasome signaling (IL-1 beta secretion). THP-1 LPS/ATP IL-1B secretion, AlphaLISA, 16 h; hits give low values. activity change, % at 57.5 µM. AID 743279. actives 4.7% (n = 360,000); in the data active = activity change below about -50%; inconclusive = mostly about -30% to -49%
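THP-1 cells pretreated 1 hr with compounds (up to 57.5 uM final), then stimulated with LPS (250 ng/mL final) plus ATP (1.25 mM final); secreted IL-1B measured by AlphaLISA after 16 hr, decreased signal indicating inhibition.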
ELG1 DNA repair: ELG1-dependent DNA repair inhibition. actives 2.3% (n = 330,000). Potency, µM (highest dose often 46.1 µM), without a hit: top-dose activity change, negative = inhibition, usual class: inhibitors. HEK293T ELG1-luciferase reporter, luminescence, 16 h; DNA damage induced by 5-fluorouridine; also: potency is read from the fitted curve at half-maximal effect; nearly all actives have a fitted effect of over 55% in size
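Overnight (16 hr) co-exposure of 2,000 cells/well to 5-fluorouridine and compound at 37 °C preceded detection. Luciferase was quantified via ONE-Glo luminescence; loss of signal denotes inhibition.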
DT40 TDP1 CPT: growth inhibition of DT40 Tdp1-/-;hTDP1 cells with camptothecin (screen for TDP1 inhibitors) | chicken DT40 Tdp1-/-;hTDP1 cells + 20 nM CPT, ATP luminescence, 48 h | Potency, µM (highest dose often 46.2 µM), inactives show at the top dose activity change, negative = growth inhibition, usual class: inhibitors | actives 12% (n = 420,000); also: potency is read from the fitted curve at half-maximal effect; nearly all actives have a fitted effect of over 55% in size
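Chicken DT40 Tdp1-/- cells complemented with human TDP1, 400 cells/well, exposed to compounds plus 20 nM camptothecin for at least 48 h at 37 C; viability read as ATP content by CellTiter-Glo luminescence.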
TDP1 cell noCPT: qHTS for Inhibitors of human tyrosyl-DNA phosphodiesterase 1 (TDP1): qHTS in cells in absence of CPT; Potency, µM (series often up to 46.2 µM), for inactives: top-dose activity change, negative = growth inhibition, most hits filed as inhibitors; DT40 Tdp1-/- hTDP1 cells, no CPT, ATP luminescence, 48 h; AID 686978, 2013; actives 15% (n = 420,000); also: potency is read from the fitted curve at half-maximal effect; nearly all actives have a fitted effect of over 55% in size
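No-CPT arm: Tdp1-/-;hTDP1 DT40 cells (400/well) plus compounds, incubated ≥48 hr at 37 °C. Readout CellTiter-Glo luminescence.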
HT1080NT lethal: kills 2HG-producing HT-1080-NT fibrosarcoma cells; HT-1080-NT fibrosarcoma viability, CellTiter-Glo ATP luminescence, 48 h; Potency, µM (doses to about 46.1 µM), for the others: top-dose activity, negative = less viability, hits mostly cytotoxic; actives 1.6% (n = 360,000);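 also: NT is the 2HG producing partner of a matched IDH1 knockdown line; potency is read from the fitted curve at half-maximal effect; 0% = DMSO-treated cells and -100% = media-only wells without cells; nearly all actives have a fitted effect of over 55% in size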
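Compounds were tested in concentration-response format on HT-1080-NT cells for 48 hours at 37 degrees C. Cell viability came from CellTiter-Glo luminescence; curves were classified by r2, response magnitude and activity.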
HT1080 IDH1KD tx: kills HT-1080 cells with IDH1 knockdown; HT-1080 IDH1 knockdown viability, ATP luminescence, 48 h; Potency, µM (top dose mostly 46.1 µM), without a hit: top-dose activity, negative = toxicity, actives largely listed as cytotoxic; actives 2% (n = 360,000); AID 686971;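 also: potency is read from the fitted curve at half-maximal effect; 0% = DMSO wells and -100% = cell-free medium wells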
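Luminescent ATP read-out (CellTiter-Glo, 10 min at room temperature) after 48 h compound exposure at 37 °C gave viability of IDH1-knockdown HT-1080 cells. Activity was normalised to DMSO and cell-free wells, then fitted as concentration-response curves.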
* = called active by the depositor; ? = inconclusive; / = no result shown; ! = not active in a repeat; [ ] = another dose, or the depositor's remark. The list is not random: actives were taken first. Their share in the collection is about 19%. Unless noted, calls follow the shape of the dose curve; as a rule, active = well fitted curve in the direction sought with a large enough effect; inconclusive = small, poorly fitted or top-dose-only effect, or another doubt; inactive = no such curve, though single readings can be large; an effect the other way counts as inactive or inconclusive. Unless noted, % is scaled to controls: 0 for no effect and ±100 for the full control effect.

SMILES	IL1B secr inh	ELG1 DNA repair	DT40 TDP1 CPT	TDP1 cell noCPT	HT1080NT lethal	HT1080 IDH1KD tx
O=C(NCc1ccc2c(c1)OCO2)C1CCC(=O)N1C1CCCC1 (stereo unspecified)	-5	-1%	7%	-14%	-7%	-3%
O=C1CC(c2ccccc2)Cc2[nH]c(=O)c(C(=O)Nc3ccc(OC(F)(F)F)cc3)cc21 (stereo unspecified)	/	/	13%	-9%	/	/
Cc1c(O)ccc(/C=N/Nc2nc(-c3cccnc3)nc3ccccc23)c1O	-19	5.2µM*	5.2µM*	3.7µM*	18µM*	?
COc1ccc(C2C(C(=O)N3CCN(c4ccccc4)CC3)c3ccccc3C(=O)N2C)cc1 (stereo unspecified)	21	21µM*	-14%	?	-1%	-8%
O=C1c2ccccc2CCC1CNCCc1ccc(O)cc1 (stereo unspecified)	/	/	-83%	21µM*	/	/
COCCn1c(CN2CC(C)CC(C)C2)nc2c1c(=O)n(C)c(=O)n2C (stereo unspecified)	-3	7%	-9%	-7%	-6%	-4%
COc1ccc(S(=O)(=O)N2CCOCC2)cc1NC(=O)c1cccs1	10	7%	9%	28%	3%	-4%
COc1ccc(-c2nn(-c3ccccc3)cc2CO)cc1	-27	?	-24%	?	-6%	-13%
O=C(NCC1CCCCC1)c1cccc(Br)c1	11	?	?	-11%	18%	-1%
COc1ccc(C2NC(=O)NC(C)=C2C(=O)OCc2ccc3c(c2)OCO3)cc1OC (stereo unspecified)	-15	10µM*	?	?	7%	?
CC(C)[C@@H](NC(=O)OC(C)(C)C)c1cc(C(=O)c2c(-c3ccccc3)[nH]c3ccccc23)c(N)s1	?	/	18µM*	18µM*	?	?
CN(C)c1ncnc2c1ncn2[C@H]1CN(Cc2ccc3c(c2)OCO3)C[C@@H](CO)O1	-5	/	-5%	?	0%	9%
O=C(c1cccc([N+](=O)[O-])c1)N1CCN(c2ccc(Nc3ccccc3)nn2)CC1	/	/	?	21µM*	/	/
O=C1NC(=O)C(c2ccccc2[N+](=O)[O-])=C1Nc1ccc(O)c(Cl)c1	48	?	7.3µM*!	27µM*!	-1%	-3%
CCOC(=O)c1c(NC(=O)COc2ccc3ccc(=O)oc3c2)sc(C(=O)N(C)C)c1C	-8	-19%	?	-19%	7%	14%
Cc1nc2nc(C(F)(F)F)[nH]c2nc1C	17	/	0%	6%	2%	3%
COc1ccc(N2CCN(C(=O)c3ccc(CS(=O)(=O)c4ccc(OC)cc4)o3)CC2)cc1	-26	?	-59%	-25%	?	-4%
Cc1nc(NC(=O)/C=C/c2ccccc2)sc1C(=O)Nc1ccc(Cl)cc1	-10	-17%	?	?	?	?
COc1cccc(C(=O)N2N=C(c3ccccc3)CC2(O)C(F)(F)F)c1 (stereo unspecified)	-2	-6%	3%	?	9%	3%
Cc1cc(OCC(=O)NNC(=O)CCc2ccccc2)ccc1Br	21	5%	9%	0%	8%	6%
Cc1ccc(S(=O)(=O)N2C[C@@H]3[C@H]4CC[C@H](C4)[C@@H]3[C@@H](C)[C@H]2c2ccn(Cc3ccccc3)c2)cc1	?	2%	29µM*	-75%	?	-14%
O=C1[C@H](CC[C@H](O)c2ccc(F)cc2)[C@@H](c2ccc(O)cc2)N1c1ccc(F)cc1	/	/	?	-12%	/	/
COc1cccc(C(=O)NCCS(=O)(=O)N2CCCC(C)C2)c1 (stereo unspecified)	5	/	-4%	-27%	3%	6%
O=C(Nc1cc(Cl)ccc1-n1cncn1)c1ccc([N+](=O)[O-])o1	-65*	22%	7.3µM*	10µM*	-22%	-22%
CCn1c(O)c(/C=C/C=C/C=Nc2ccccc2)sc1=S	-7	8%	?	26µM*	-5%	3%
SMILES	IL1B secr inh	ELG1 DNA repair	DT40 TDP1 CPT	TDP1 cell noCPT	HT1080NT lethal	HT1080 IDH1KD tx
CCOC(=O)C1CCCN(C(=O)c2cccc(S(=O)(=O)N(Cc3ccccc3)c3ccccc3OC)c2)C1 (stereo unspecified)	-15	-21%	23µM*	16µM*	-6%	4%
COc1cc(=O)n2c(c1C(=O)N(C)Cc1cscn1)CCN(C(=O)c1ccc(C)cc1C)CC2	/	/	7%	-6%	/	/
COc1cccc(CNC(=O)c2c(C)oc3ncnc(N4CCOCC4)c23)c1	/	/	14%	-1%	/	/
COCCCNC(=O)CCC(=O)Nc1ccc2nc(N3CCOCC3)cc(C)c2c1	10	?	2%	-12%	1%	2%
Cc1ccc(OCCCNC2CCCC2)cc1	-11	0%	-16%	-21%	-13%	-9%
Fc1ccc(SCCc2ccncc2)cc1	1	-7%	?	18µM*!	15%	10%
CCc1nc2c(OCc3ccccc3)cccn2c1N(C)C(C)=O	1	/	-2%	-2%	?	28%
CCCn1c(=O)c2sccc2n2c(CCCC(=O)Nc3ccc(Oc4ccccc4)cc3)nnc12	/	/	10µM*	15µM*	/	/
O=C(CNc1cc(S(=O)(=O)N2CCOCC2)ccc1N1CCCC1)N1CCc2ccccc21	-16	?	-24%	?	15%	4%
COc1cccc(-c2csc(NC3OC(=O)c4c3ccc(OC)c4OC)n2)c1 (stereo unspecified)	-93*	?	?	?	?	?
Cc1ccc(/C=C2/SC(=S)N(CCC(=O)N3CCN(C)CC3)C2=O)cc1	-26	-19%	?	18µM*	-1%	-18%
COc1ccc(CCC(C)NCc2ccc(Cl)c(Cl)c2)cc1 (stereo unspecified)	-3	14%	-28%	-12%	14%	7%
Cc1nc2ccc(C(=O)Nc3cccc([N+](=O)[O-])c3)cc2s1	-6	-23%	?	18µM*	8%	9%
COc1cc(OC)c2c(=O)cc(-c3ccccc3)oc2c1	-23	?	21µM*	?	-4%	0%
O=C(COc1ccc([N+](=O)[O-])cc1)N(Cc1cccs1)C1CCS(=O)(=O)C1 (stereo unspecified)	7	-16%	-30%	4%	6%	3%
Nc1nc(-c2ccc([N+](=O)[O-])cc2)cs1	4	?	-16%	-4%	-7%	-1%
